Molecules are shown by their SMILES. Records with an inconclusive call do not appear. A number with no mark means an inactive call. Active and inactive are the calls of the source. The call rests on the fitted dose curve; in most records, active means well fitted inhibition curve with a large enough effect; inconclusive means small, poorly fitted or top-dose-only effect; inactive means flat fitted curve, though single readings scatter.

This experiment concerns 6-phosphofructokinase (Trypanosoma brucei). The experiment is described as follows: Confirmatory Assay to Find Inhibitors of T. brucei phosphofructokinase: High ATP. The settings on record: T. brucei PFK, Kinase-Glo luminescence; series mostly up to 57.5 µM; activity, negative = inhibition: at the top concentration. An excerpt:
Various species of the protozoan family Trypanosomatidae are responsible for a range of serious human diseases in tropical and subtropical areas of the world. […] Many of the disorders caused by trypanosomatids are fatal if left untreated, but most currently used drugs are inefficient and toxic. […] Oxidative metabolism involving the mitochondrial tricarboxylic acid cycle and oxidative phosphorylation are repressed in these parasites, and recent RNA interference (RNAi) experiments have shown that even partial depletion of certain individual glycolytic enzymes can lead to the death of cultured parasites. One such glycolytic enzyme, phosphofructokinase (PFK), catalyzes the formation of fructose-1,6-bisphosphate (F1,6BP) and ADP from fructose-6-phosphate (F6P) and ATP, and in many metabolic circumstances makes an important contribution to the control of flux through the glycolytic pathway. As a specific glycolytic target, PFK is particularly attractive as it catalyzes the first irreversible step in glycolysis, and structural and kinetic studies have shown very substantial and essential differences from corresponding host enzymes, allowing for the discovery of parasite-selective inhibitors. A luminescent secondary assay was also performed that used luciferase-based nucleotide detection ([…]) similar to the qHTS, but that alternatively used saturating concentrations (10x Km concentrations) of ATP or F6P to determine if inhibitor potencies were shifted due to particular substrate competition. […] NIH Molecular Libraries Probe Production Network [MLPCN] NIH Chemical Genomics Center [NCGC] Grant: 1 R03 MH092153-01 PI Name: Malcolm Walkinshaw, University of Edinburgh
Substrate buffer was dispensed into white, solid 1536-well plates at 3 uL/well in 0.1M triethanolamine (TEA) buffer, pH 8.0, containing final concentrations of 5 mM MgCl2 and 0.01% Tween20. Standard substrate buffer contained 0.5mM fructose-6-phosphate (F6P) and 0.1mM ATP, high ATP substrate buffer contained 0.5mM fructose-6-phosphate (F6P) and 1mM ATP, high F6P substrate buffer contained 5mM fructose-6-phosphate (F6P) and 0.1mM ATP, and high ATP/F6P buffer contained 5mM fructose-6-phosphate (F6P) and 1mM ATP. Then, 23nl of compounds or DMSO were delivered to each well using a pin tool. One uL of T. brucei PFK (0.1M TEA, 0.01% Tween20, 0.1% bovine serum albumin (BSA) and 1.25nM PFK, final concentrations) was then dispensed, and plates were incubated at room temperature for 45 min. The luminescent detection reagent, Kinase-Glo Plus (Promega), was then added at 2ul/well and incubated for ten minutes at room temperature. The plates were measured on a ViewLux plate reader for luminescent signal using a clear filter with a one second exposure. The %Activity was determined from the corrected luminescence values. 1x (1.25nM) and 0x PFK enzyme controls (untreated) were included to normalize %Activity of identified inhibitors; 0x enzyme values corresponded to 100%Activity (full inhibition), while 1x PFK enzyme values were used to normalize 0% Activity (no inhibition).
In the case of `Cc1cc(NS(=O)(=O)c2ccc(NCCc3ccc(Cl)c(Cl)c3)cc2)no1`, the Potency is 16.3 µM (active).
On the same count and under the same terms, then `O=C(Cc1ccc(Cl)c(Cl)c1)Nc1ccc(S(=O)(=O)Nc2cccc(C(=O)O)c2)cc1`, with 1.03 µM (active).
Turning to `CCOC(=O)c1cccc(NS(=O)(=O)c2ccc(NC(=O)Cc3ccc(Cl)c(Cl)c3)cc2)c1`, the “activity, negative = inhibition” value is -7.44%.
The same measure, in the same setting: then `Cc1cc(NC(=O)c2ccc(NC(=O)Cc3ccc(Cl)c(Cl)c3)cc2)no1`, with -7.03%.
Regarding `O=C(Cc1ccc(Cl)c(Cl)c1)Nc1ccc(S(=O)(=O)O)cc1`, the Potency was 1.03 µM (active).
Still for that read-out and setting: then `Cc1cc(NS(=O)(=O)c2ccc(NC(=O)Cc3ccc(Cl)c(C(F)(F)F)c3)cc2)no1`, with 0.919 µM (active); and `Cc1cc(NS(=O)(=O)c2ccc(NC(=O)Cc3ccc(Cl)c(F)c3)cc2)no1`, with 1.03 µM (active); and `Cc1cc(N(C)S(=O)(=O)c2ccc(NC(=O)Cc3ccc(Cl)c(Cl)c3)cc2)no1`, with 3.26 µM (active).
On the same count and under the same terms, then `O=C(Cc1ccc(Cl)c(Cl)c1)Nc1ccc(S(=O)(=O)Nc2ccc(C(=O)O)cc2)cc1`, with 0.919 µM (active); and `O=C(Cc1ccc(Cl)c(Cl)c1)Nc1ccc(S(=O)(=O)Nc2cncnc2)cc1`, with 1.3 µM (active).
Consider `Cc1cc(NS(=O)(=O)Cc2ccc(NC(=O)Cc3ccc(Cl)c(Cl)c3)cc2)no1`, for which the Potency is 4.11 µM (active).
As for `COc1ccc(CC(=O)Nc2ccc(S(=O)(=O)Nc3cc(C)on3)cc2)cc1C`, the “activity, negative = inhibition” value was -20.3%.
On to `Cc1cc(NS(=O)(=O)c2ccc(NC(=O)Cc3ccc(C)c(C)c3)cc2)no1`, for which the Potency was 18.3 µM (active).
Same read-out and setting: then `O=C(Cc1ccc(Cl)c(Cl)c1)Nc1ccc(S(=O)(=O)Nc2ccon2)cc1`, with 0.326 µM (active); and `Cc1cc(NS(=O)(=O)c2ccc(NC(=O)Cc3ccc4ccccc4c3)cc2)no1`, with 5.8 µM (active); and `CN(C)c1cccc(NS(=O)(=O)c2ccc(NC(=O)Cc3ccc(Cl)c(Cl)c3)cc2)c1`, with 23.1 µM (active).
Turning to `Cc1cc(NC(=O)c2csc(NC(=O)Cc3ccc(Cl)c(Cl)c3)n2)no1`, the “activity, negative = inhibition” value is -29.8%.
Turning to `Cc1cc(NS(=O)(=O)c2ccc(NC(=O)Cc3ccc(Cl)c(Cl)c3)cc2)n(C)n1`, the Potency is 1.83 µM (active).
With `Cc1cc(NS(=O)(=O)c2ccc(C(=O)NCc3ccc(Cl)c(Cl)c3)cc2)no1`, the Potency was 4.61 µM (active).
The same measure, in the same setting: then `Cc1cc(NS(=O)(=O)c2ccc(NC(=O)Cc3ccc(C)c(F)c3)cc2)no1`, with 8.19 µM (active); and `Cc1cc(N[S+](=O)([O-])c2ccc3cc(NC(=O)Cc4ccc(Cl)c(Cl)c4)ccc3c2)no1`, with 6.51 µM (active).
Same read-out and setting: then `Cc1cc(NS(=O)(=O)c2ccc(NC(=O)Cc3ccc(Cl)cc3Cl)cc2)no1`, with 6.51 µM (active).
For `COc1ccc(CC(=O)Nc2ccc(S(=O)(=O)Nc3cc(C)on3)cc2)cc1OC`, the “activity, negative = inhibition” value was 4.22%.
Turning to `O=C(Cc1ccc(Cl)c(Cl)c1)Nc1ccc(S(=O)(=O)Nc2cccc(O)c2)cc1`, the Potency was 2.91 µM (active).
Same read-out and setting: then `Cc1cc(NS(=O)(=O)c2cccc(NC(=O)Cc3ccc(Cl)c(Cl)c3)c2)no1`, with 18.3 µM (active); and `O=C(Cc1ccc(Cl)c(Cl)c1)Nc1ccc(S(=O)(=O)Nc2ccn[nH]2)cc1`, with 0.73 µM (active); and `Cc1cc(N[S+](=O)([O-])c2ccc(NC(=O)Cc3ccc(Cl)nc3)cc2)no1`, with 18.3 µM (active).
Regarding `O=C(Cc1ccc(Cl)c(Cl)c1)Nc1ccc(S(=O)(=O)Nc2ccccc2)cc1`, the Potency is 13 µM (active).
Same read-out and setting: then `Cc1cc(NS(=O)(=O)c2ccc(N(C)C(=O)Cc3ccc(Cl)c(Cl)c3)cc2)no1`, with 1.3 µM (active).
On the same count and under the same terms, then `Cc1cc(NS(=O)(=O)c2ccc(NC(=O)Cc3ccc(Cl)cc3)cc2)no1`, with 2.91 µM (active).
Still for that read-out and setting: then `Cc1cc(NS(=O)(=O)c2ccc(NC(=O)Cc3ccc(Cl)c(Cl)c3)cc2)no1`, with 0.517 µM (active).
Take `Cc1cc(NS(=O)(=O)c2ccc(NC(=O)Cc3ccc(Cl)c(Cl)c3)cc2)on1`: the Potency is 0.517 µM (active).
The same measure, in the same setting: then `Cc1cc(NS(=O)(=O)c2ccc(NC(=O)Cc3cccc(Cl)c3)cc2)no1`, with 6.51 µM (active); and `Cc1cc(NS(=O)(=O)c2ccc(NC(=O)CCc3ccc(Cl)c(Cl)c3)cc2)no1`, with 16.3 µM (active).

The values are drawn from PubChem BioAssay AID588330 (National Center for Advancing Translational Sciences (NCATS), 2011).
